# Results published in ChEMBL document CHEMBL3988442, “University of Dundee, Small-Polar-MMV Screening Library” (2021).
# In all, about 48,000 compounds went through this assay and about 13,000 (27%) showed an effect of 50% or more. This is one part of the list.
# Test system: Wolbachia pipientis
# Assay: Anti-Wolbachia Cell-Based Screen
# Format: functional
# Parameters: scale not given: in the data most compounds retested in dose-response had high values
# Conditions: 5 µM
row,SMILES,Percent Effect
1,O=C(c1cc(Cl)ccc1OC1CCN(C2CCCC2)CC1)N1CCCO1,-1.079%
2,CC(C)N1CC(C(=O)NCc2ccc(S(=O)(=O)N(C)C)cc2)CC1=O (stereo not drawn),136.1%
3,Cc1cc(-c2nn(C)c(Cl)c2CN2CCOCC2CC(N)=O)no1 (stereo not drawn),-10.25%
4,CCN1CC(C(=O)N2CCc3cc(C(=O)N(C)C)n(C)c3C2)CCC1=O (stereo not drawn),22.54%
5,Cc1nc(NC(=O)N(C)Cc2ccsc2)nn1C,1.412%
6,O=C(NCC1(O)CCSCC1)c1ccoc1,-3.908%
7,CCCN(Cc1nc2ccccc2[nH]1)Cc1ccccc1OC,-7.618%
8,Cc1nc(C)c(S(=O)(=O)NC(=O)c2cccs2)s1,102.2%
9,O=C(c1ncn2c1CNS(=O)(=O)c1ccccc1-2)N1CCCCC1,-12.5%
10,CCS(=O)(=O)c1ccccc1C(=O)NCc1ccnc(N(C)C)c1,-0.6479%
11,CN(CC(F)(F)F)C(=O)CNC(=O)Cc1ccc(O)cc1Cl,-9.929%
12,Cc1c(C(=O)N2CCCC2c2cnn(C)c2)cnn1-c1ccccc1 (stereo not drawn),112.8%
13,O=S1(=O)CCC(n2cc(CNc3ccccc3Br)cn2)C1 (stereo not drawn),3.444%
14,CCCN1CCC(NC(=O)c2csc(C)c2C)CC1,2.027%
15,Cc1nc(CN2C(=O)CC[C@@H]3[C@H]2CCN3C2CCOCC2)cs1.O=C(O)C(F)(F)F,88.53%
16,O=c1[nH]nc2nc(N3CCCC3)ccn12,-11.65%
17,COCCCN1CCC(NC(=O)C2CC2)CC1,-0.3398%
18,CN1Cc2cc(F)ccc2N(CC(O)C(F)(F)F)CCC1=O (stereo not drawn),104.4%
19,O=C(NS(=O)(=O)Cc1ccon1)c1ccsc1,-7.233%
20,Cc1ccnc(C(NC(=O)c2ccc(O)nc2C)C2CC2)n1 (stereo not drawn),19.85%
21,Cl.O=C(NCC1CCC2(CCNCC2)CO1)c1ccno1 (stereo not drawn),-17.95%
22,CCN(CC)C(CNCc1ccc(O)cc1)c1ccco1 (stereo not drawn),0.1551%
23,Cc1oc(C)c(C(=O)NS(=O)(=O)c2ccc3c(c2)OCCO3)c1Br,78.36%
24,O[C@@H]1CN(CC2CC2)CC[C@H]1N1CCN(c2ccccc2F)CC1,4.313%
25,CN(Cc1ccc2c(c1)OCCO2)C(=O)Cn1ccccc1=O,-2.106%
26,Cc1n[nH]c(C)c1CC(=O)N1CC[C@@](C)(O)[C@H](Oc2ccccc2)C1,132.6%
27,O=C(c1cc(C2CC2)[nH]n1)N1CCCN(c2nccs2)CC1,-25.45%

row,SMILES,Percent Effect
1,CCN1CCCC1CN(CCN(C)C)S(=O)(=O)c1ccccc1C#N (stereo not drawn),-13.86%
2,COC(=O)C(c1cc(F)ccc1F)N(C)C(=O)c1ccccn1 (stereo not drawn),114.5%
3,CCCc1cc(N2CCC(NCC3(O)CCCCC3)CC2)nc(C)n1,-11.13%
4,CCN(C(c1cccnc1)c1ccc(F)cc1F)S(C)(=O)=O (stereo not drawn),-3.142%
5,CCN(C)c1ncnc2c1CCN(C(=O)c1ccoc1C)CC2.O=C(O)C(F)(F)F,0.8996%
6,Cn1cc(C(=O)CC2CCCN2C(=O)c2ccc3[nH]ncc3c2)cn1 (stereo not drawn),-6.365%
7,Cc1cc(N(C)Cc2snnc2C)nc(-c2cccnc2)n1,5.151%
8,CC(C)N1CCC(O)(CNC(=O)CC2OCCc3ccccc32)CC1 (stereo not drawn),-11.76%
9,CCC(=O)Nc1nnc(CCCOc2ccccc2)s1,-6.738%
10,CCOCCNC(=O)Cc1cccc(I)c1,3.378%
11,COCCNC(=O)[C@H]1CN(Cc2scnc2C)C[C@H]2OCC[C@@H]12.O=C(O)C(F)(F)F.O=C(O)C(F)(F)F,-9.051%
12,Cc1nc(CN2CCC3(CCCO3)CC2)c2ccccn12,20.84%
13,Cc1cc(CNC(=O)NCc2cccs2)ccc1S(C)(=O)=O,-12.59%
14,CS(=O)(=O)N1CCO[C@@H]2CN(C(=O)c3cccnc3)C[C@@H]2C1,94.69%
15,Cc1cc(C)n(NC(=O)c2cccc3c2OCC3)c(=O)c1,-19.93%
16,CN(C)C(=O)C1CCCN1C(=O)c1ccc(Cn2ccnc2)o1 (stereo not drawn),-6.024%
17,CN(C)Cc1nnc(C(=O)N(C)Cc2ccc(F)cc2)o1,-46.46%
18,Cc1cc(C(=O)N2CCCC2)ccc1NCC(=O)N1CCCCC1C (stereo not drawn),98.59%
19,CSCCC(NC(N)=O)C(=O)N1CCC(Cc2ccccc2)CC1 (stereo not drawn),-1.467%
20,O=C(c1cnc(C2CC2)s1)N1CCCC1Cn1cccn1 (stereo not drawn),124.9%
21,CN(CCNC(=O)Nc1ccn(C)n1)Cc1ccc(F)cc1,87.45%
22,CCCc1nnc2sc(-c3cc(C(C)C)n[nH]3)nn12,120.9%
23,O=C(NCc1cccs1)NCC(O)(c1cccs1)C1CC1 (stereo not drawn),4.96%
24,COc1ccc(N(C(=O)c2cnc(C)cn2)C(C)C)cc1F,9.374%
25,Cc1cc(N2CCCC(c3n[nH]c4ncccc34)C2)ncn1 (stereo not drawn),73.09%
26,CCn1cc(CN(C)C(=O)C(c2ccccc2C)N(C)C)cn1 (stereo not drawn),1.037%
